Columns and labels:
Assay in all cases: thermal shift delta Tm vs DMSO control; higher = stronger stabilization (binding)
Conditions in all cases: 12.5 µM; protein concentration 2 µM
[1] = test system: LOC_OS04G57630-cb004
Method in brief: (§1)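 Heating from 25°C to 95°C at 0.05°C/s, fluorescence was recorded for 19.5 μl wells of 2 μM E. coli-expressed, purified rice kinase domain in 100 mM potassium phosphate pH 7.5, 150 mM NaCl, 10% glycerol and 5 × SYPRO Orange with compound in DMSO. Boltzmann fits gave melting temperatures for this differential scanning fluorimetry assay. The shift reported is the mean of three replicates against the DMSO-only protein.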

[2] = test system: LOC_OS05G07850-cb002
Method in brief: as §1

[3] = test system: LOC_OS05G16824-cb004
Method in brief: as §1

[4] = test system: LOC_OS05G28520-cb001
Method in brief: as §1

[5] = test system: LOC_OS05G30820-cb001
Method in brief: as §1

[6] = test system: LOC_OS05G43570-cb004
Method in brief: as §1

[7] = test system: LOC_OS06G16330-cb003
Method in brief: as §1

[8] = test system: T1, LOC_OS06G22820-cb001
T1 sequence (whole entry): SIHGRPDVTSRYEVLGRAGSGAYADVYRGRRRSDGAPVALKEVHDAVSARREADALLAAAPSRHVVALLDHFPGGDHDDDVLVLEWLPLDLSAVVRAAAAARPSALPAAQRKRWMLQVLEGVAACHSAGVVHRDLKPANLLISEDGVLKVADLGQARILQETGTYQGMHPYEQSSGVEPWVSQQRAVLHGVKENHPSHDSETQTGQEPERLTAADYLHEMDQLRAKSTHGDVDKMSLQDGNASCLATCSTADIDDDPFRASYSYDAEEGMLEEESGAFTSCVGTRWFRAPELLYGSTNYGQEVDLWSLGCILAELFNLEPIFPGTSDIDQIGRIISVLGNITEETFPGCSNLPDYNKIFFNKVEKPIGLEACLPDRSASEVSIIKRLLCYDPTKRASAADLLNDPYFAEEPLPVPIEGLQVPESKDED
Method in brief: as §1

[9] = test system: LOC_OS07G06570-cb004
Method in brief: as §1

[10] = test system: LOC_OS07G07230-cb001
Method in brief: as §1
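Also: purified Escherichia coli-expressed rice kinase domain construct.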

Sequence of LOC_OS06G16330-cb003 (as listed by the source): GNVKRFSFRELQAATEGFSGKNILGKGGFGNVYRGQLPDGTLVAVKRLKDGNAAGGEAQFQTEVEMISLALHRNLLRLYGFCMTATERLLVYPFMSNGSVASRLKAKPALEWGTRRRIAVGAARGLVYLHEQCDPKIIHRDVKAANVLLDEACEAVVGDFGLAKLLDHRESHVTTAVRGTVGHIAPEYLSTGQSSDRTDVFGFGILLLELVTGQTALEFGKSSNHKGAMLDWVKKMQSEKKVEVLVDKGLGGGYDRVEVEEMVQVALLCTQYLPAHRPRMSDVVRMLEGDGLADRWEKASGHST

Row | SMILES | thermal shift delta Tm [1] | thermal shift delta Tm [2] | thermal shift delta Tm [3] | thermal shift delta Tm [4] | thermal shift delta Tm [5] | thermal shift delta Tm [6] | thermal shift delta Tm [7] | thermal shift delta Tm [8] | thermal shift delta Tm [9] | thermal shift delta Tm [10]
1 | CC(C)(C)c1nc(-c2ccc(NC(=O)Nc3cccc(C(F)(F)F)c3)c3ccccc23)c2c(N)nccn12 [kira6] | 1.93 °C | 6.62 °C | 9.24 °C | 0.74 °C | 0.66 °C | 3.12 °C | 4.28 °C | 0.73 °C | 0.73 °C | 0.14 °C
2 | Cc1cnc(NC(=O)Nc2cc(Br)c(C)cc2OC[C@@H]2CNCCO2)cn1 | 0.36 °C | 3.74 °C | 5.41 °C | 0.03 °C | 0.41 °C | 0.24 °C | 0.75 °C | 0.22 °C | 0.46 °C | 0.19 °C
3 | C=CC(=O)N1CCC(Oc2cc3c(Nc4ccc(Cl)c(Cl)c4F)ncnc3cc2OC)CC1 [Poziotinib (HM781-36B)] | 0.32 °C | 4.97 °C | -0.85 °C | 0.58 °C | 0.44 °C | 0.15 °C | 8.31 °C | 0.44 °C | 0.72 °C | 0.28 °C
4 | COc1cc(Nc2ncc(F)c(Nc3ccc4c(n3)N(COP(=O)(O)O)C(=O)C(C)(C)O4)n2)cc(OC)c1OC [Fostamatinib (R788)] | 1.74 °C | 12 °C | 12 °C | 0.41 °C | 2.2 °C | 0.38 °C | 12.2 °C | 0.25 °C | 0.55 °C | 0.44 °C
5 | Cc1ccc(C(=O)Nc2ccc(CN3CCN(C)CC3)c(C(F)(F)F)c2)cc1C#Cc1cnc2[nH]ncc2c1 [GZD824 Dimesylate] | 6.01 °C | 13.9 °C | 2.52 °C | 0.74 °C | 2.1 °C | 1.6 °C | 5.01 °C | 0.3 °C | 0.65 °C | 1.45 °C
6 | COc1cc2ccc(=O)oc2cc1O [Scopoletin] | -0.06 °C | 0.76 °C | 2.23 °C | -0.1 °C | 0.06 °C | -0.08 °C | -0.43 °C | 0.22 °C | 1.13 °C | 0.87 °C
7 | O=c1cc(N2CCOCC2)oc2c(-c3ccc4c(c3)OCCO4)csc12 | 0.03 °C | 6 °C | 1.81 °C | -0.12 °C | 0.24 °C | 0.13 °C | 0.18 °C | 0.4 °C | 1.45 °C | 0.63 °C
8 | COc1ccc(-c2ccc3c(N4CCOC[C@@H]4C)nc(N4CCOC[C@@H]4C)nc3n2)cc1CO | -0.09 °C | 0.42 °C | -7.62 °C | 0.13 °C | 0.67 °C | 0.21 °C | 0.03 °C | 0.43 °C | 0.38 °C | 0.11 °C
9 | CC(C)(O)CNc1ncc(-c2ccnc(Nc3ccncc3)n2)c(CC2CC2)n1 [VPS34 inhibitor 1 (Compound 19, PIK-III analogue)] | 0.13 °C | 6.5 °C | 2.61 °C | 0.38 °C | 0.25 °C | 0.5 °C | 3.99 °C | 0.4 °C | 1.83 °C | 0.44 °C
10 | Cc1ccc(S(=O)(=O)/C=C/C#N)cc1 | 2.48 °C | 7.56 °C | -14.7 °C | 0.54 °C | -0.01 °C | -0.14 °C | -0.31 °C | 0.01 °C | 1.13 °C | -0.21 °C
